Assay outcomes from PubChem.
D3 antag: D3 dopamine receptor (human) antagonism; P35462; D3R cells, DiscoveRx beta-arrestin luminescence, antagonist mode; active compounds read low; max response, negative = inhibition, %; actives 2.5% (n = 360,000); in the data active = max response below about -50%; inconclusive = no clear call, values can overlap the other calls
Target sequence (P35462 whole entry, looked up): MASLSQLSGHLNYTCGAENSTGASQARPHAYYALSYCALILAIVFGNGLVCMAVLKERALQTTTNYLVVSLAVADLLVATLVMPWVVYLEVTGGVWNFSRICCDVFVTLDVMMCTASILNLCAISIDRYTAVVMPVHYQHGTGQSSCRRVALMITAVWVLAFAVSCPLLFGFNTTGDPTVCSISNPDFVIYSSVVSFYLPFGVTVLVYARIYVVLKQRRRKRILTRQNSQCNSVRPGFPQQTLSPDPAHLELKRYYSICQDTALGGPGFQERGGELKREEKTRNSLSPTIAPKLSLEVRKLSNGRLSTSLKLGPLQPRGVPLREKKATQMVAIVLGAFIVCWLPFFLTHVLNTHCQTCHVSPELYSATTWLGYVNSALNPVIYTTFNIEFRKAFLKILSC
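Cells expressing the human receptor were seeded at 1500 cells/well, incubated overnight at 37 degrees C in 5% CO2, then exposed to library compounds with dopamine controls for 90 minutes at 37 degrees C before luminescent detection.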
D3 ag: D3 dopamine receptor (human) agonism; AID 652048; D3R DiscoveRx beta-arrestin cells, luminescence, 90 min; P35462; actives 0.58% (n = 410,000); max activation, %; in the data active = max activation above about 30%
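Agonist-mode cell screen: cells plated at 1500/well and incubated overnight at 37 °C, then exposed to library compounds for 90 min at 37 °C. Detection reagent was added for 30–60 min at room temperature, and luminescence was read.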
Integrin act MD: activators of alpha7 integrin expression for muscular dystrophy; alpha7betagal myoblasts, beta-gal FDG fluorescence, 48 h; Potency, µM (doses to about 38.3 µM), actives largely listed as activators; actives 0.064% (n = 350,000); also: nearly all actives have a fitted effect of over 60% in size
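alpha7betagal+/- myoblasts (passage 13, 250/well) treated 48 h at 37C with compounds at 1:260 dilution of DMSO stock. Lysed, then beta-galactosidase activity read as FDG fluorescence (ex 480/em 540) after 30 min, with pre-read for autofluorescence.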
ATXN2 expr inh: ATXN2 expression inhibition | HEK-293 ATXN2-luciferase reporter, luminescence, 24 h | Potency, µM (series often up to 57 µM), hits mostly inhibitors | actives 0.72% (n = 360,000); also: nearly all actives have a fitted effect of over 55% in size
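ATXN2-luciferase reporter cells (luciferase flanked by upstream and downstream ATXN2 gene portions) were treated 24 h at 37 °C with compounds at up to 57 uM. SteadyGlo luminescence gave expression; GF-AFC fluorescence gave viability.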
IL1B secr inh: inflammasome signaling inhibition, IL-1 beta readout. actives 4.7% (n = 360,000). activity change, % at 57.5 µM. AID 743279. THP-1 LPS/ATP IL-1B secretion, AlphaLISA, 16 h; active compounds read low; in the data active = activity change below about -50%; inconclusive = mostly about -30% to -49%
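Secreted IL-1B measured by AlphaLISA bead assay after 16 h compound exposure of THP-1 cells; compounds (final up to 57.5 uM) added 1 h before LPS (250 ng/mL) and ATP (1.25 mM) stimulation; lower signal means less secretion.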
ATXN viability: cell viability loss in ATXN counter-screen; S2 cells (HEK-293 line with an ATXN2-luciferase reporter) viability, CellTiter-Fluor protease fluorescence, 24 h; Potency, µM (highest dose often 56.7 µM), usual class: cytotoxic; actives 0.49% (n = 400,000); AID 651635; also: nearly all actives have a fitted effect of over 40% in size
Hits are given with their value; [ ] = another dose, or the depositor's remark. This is a sample that favours compounds with a hit; in the whole collection about 7% have one here. Unless noted, calls follow the shape of the dose curve; as a rule, active = well fitted curve in the direction sought with a large enough effect; inconclusive = small, poorly fitted or top-dose-only effect, or another doubt; inactive = no such curve, though single readings can be large; an effect the other way counts as inactive or inconclusive.

What do the screens show for `CCn1nc2cc(C(=O)NCc3cc(C(F)(F)F)cc(C(F)(F)F)c3)ccc2c1OC`?
D3 antag: inactive; D3 ag: inactive; Integrin act MD: inactive; ATXN2 expr inh: inconclusive; IL1B secr inh: -57; ATXN viability: inactive

How did C/C=C/C(=O)OCC(=O)Nc1ccccc1Br do in these assays?
D3 antag: inactive; D3 ag: inactive; Integrin act MD: inactive; ATXN2 expr inh: inactive; IL1B secr inh: inactive; ATXN viability: inconclusive

How did CN(CCOc1ccc(Cl)cc1)C(=O)c1cc(-c2ccco2)nc2ccccc12 do in these assays?
D3 antag: inactive; D3 ag: 42; Integrin act MD: inactive; ATXN2 expr inh: inconclusive; IL1B secr inh: -81; ATXN viability: inconclusive

Results for CCOC(=O)c1cc(-c2ccc(C)cc2)n(CCC(=O)N2CCN(c3ccccn3)CC2)c1C ?
D3 antag: inactive; D3 ag: inactive; Integrin act MD: inactive; ATXN2 expr inh: inactive; IL1B secr inh: -56; ATXN viability: inconclusive

Results for CCN(CC)CCOC(=O)c1ccc(NC(=O)CCCN2C(=O)/C(=C\c3cccs3)SC2=S)cc1 ?
D3 antag: -109; D3 ag: inactive; Integrin act MD: inactive; ATXN2 expr inh: inconclusive; IL1B secr inh: inactive

What do the screens show for `COc1ccc(-c2noc(CSCC(=O)Nc3cccc(C(F)(F)F)c3)n2)cc1OC`?
D3 ag: inactive

Results for CCCN(CC(=O)Nc1ccccc1Br)CC(=O)Nc1ccc(F)c(F)c1F ?
D3 antag: inactive; D3 ag: inactive; Integrin act MD: inactive; ATXN2 expr inh: inactive; IL1B secr inh: inconclusive; ATXN viability: inactive

What do the screens show for `O=C(N/N=C/c1ccccc1C(=O)O)c1ccncc1`?
D3 antag: inactive; D3 ag: inactive; Integrin act MD: inactive; ATXN2 expr inh: inactive; IL1B secr inh: inactive; ATXN viability: inactive

How did COc1ccc(CNCCC(c2ccc(OC(C)C)cc2)C(C)C)cc1OC (stereo not drawn) do in these assays?
D3 antag: inactive; D3 ag: inactive; Integrin act MD: inactive; ATXN2 expr inh: 32µM; IL1B secr inh: -98

Results for COc1ccc(-c2ccc3nccn3c2)cc1 ?
D3 antag: inactive; D3 ag: inactive; ATXN2 expr inh: inactive; IL1B secr inh: inactive; ATXN viability: inactive

Results for CN(CCO)CC(O)CN(c1ccccc1)c1ccccc1 (stereo not drawn) ?
D3 antag: -50.7; D3 ag: inactive; Integrin act MD: inactive; IL1B secr inh: inactive; ATXN viability: inactive

Results for CC(=O)NC1CC2CCC(C1)N2Cc1ccc(C)cc1 (stereo not drawn) ?
D3 antag: inactive; D3 ag: inactive; Integrin act MD: inactive; ATXN2 expr inh: inactive; IL1B secr inh: inactive; ATXN viability: inconclusive

What do the screens show for `COc1ccc(CN2CCCC(C(=O)c3ccc(SC)cc3)C2)cc1Cn1cccn1` (stereo not drawn)?
D3 antag: inconclusive; D3 ag: inactive; Integrin act MD: inactive; ATXN2 expr inh: inconclusive; IL1B secr inh: -96; ATXN viability: inconclusive

What do the screens show for `Cn1nnc(NC(=S)NC(=O)/C=C/c2ccco2)n1`?
D3 antag: inactive; D3 ag: inactive; Integrin act MD: inactive; ATXN2 expr inh: inactive; IL1B secr inh: inactive; ATXN viability: inactive

What do the screens show for `Nc1c(O)cccc1C(=O)C[C@@H](N)C(=O)O`?
ATXN viability: inactive

How did CCCN(CCC)c1nc2ccccc2nc1C(C#N)C(=O)OC(C)COC (stereo not drawn) do in these assays?
D3 antag: inactive; D3 ag: inactive; Integrin act MD: inactive; ATXN2 expr inh: inactive; IL1B secr inh: -51; ATXN viability: inactive

How did CCCCCCN1C[C@H](n2cc(C3CC3)nn2)[C@@H](O)C[C@@H]1c1ccc(OC)cc1 do in these assays?
D3 antag: inactive; D3 ag: inactive; Integrin act MD: inactive; ATXN2 expr inh: inconclusive; IL1B secr inh: inactive; ATXN viability: 25µM

How did COC(=O)c1[nH]c2cccc(OC)c2c1NC(=O)CCN1CCN(c2ccccc2OC)CC1 do in these assays?
D3 antag: -90; D3 ag: inactive; Integrin act MD: inactive; ATXN2 expr inh: inactive; IL1B secr inh: inactive; ATXN viability: inactive

What do the screens show for `Cc1ccc(C(=O)N2CCN(c3ccc(NC(=O)c4ccc5c(c4)OCCO5)cc3)CC2)cc1`?
D3 antag: inactive; D3 ag: inactive; Integrin act MD: inactive; ATXN2 expr inh: inconclusive; ATXN viability: inactive

What do the screens show for `CCN(CC)C(=O)Cn1nnc(-c2ccc(S(C)(=O)=O)cc2)n1`?
D3 antag: inactive; D3 ag: inactive; Integrin act MD: inactive; IL1B secr inh: inactive; ATXN viability: inactive

What do the screens show for `COc1ccccc1N1CCN(S(=O)(=O)c2cccs2)CC1`?
D3 antag: inactive; D3 ag: inactive; Integrin act MD: inactive; ATXN2 expr inh: inactive; IL1B secr inh: inactive; ATXN viability: inactive

How did CCOc1ccc(/C=N/NC(=O)c2ccccc2Cl)cc1CN1CC2CC(C1)c1cccc(=O)n1C2 (stereo not drawn) do in these assays?
D3 antag: -85; D3 ag: inactive; ATXN2 expr inh: inactive; IL1B secr inh: inactive; ATXN viability: inactive

How did Cc1ccc(NC(=O)CN(c2ccc(Cl)cc2)S(=O)(=O)c2cc([N+](=O)[O-])ccc2Cl)cc1 do in these assays?
D3 antag: inactive; D3 ag: inactive; Integrin act MD: inactive; ATXN2 expr inh: inactive; IL1B secr inh: -99; ATXN viability: inactive

How did Cc1ccc(C)c(OCCC(=O)Nc2cccc(S(=O)(=O)NC3=NCCCCC3)c2)c1 do in these assays?
D3 antag: inactive; D3 ag: inactive; Integrin act MD: inactive; ATXN2 expr inh: inactive; IL1B secr inh: inconclusive; ATXN viability: inactive

Results for Cc1c(Cl)cccc1NC(=O)c1cc(-c2ccccc2O)n[nH]1 ?
D3 antag: inactive; D3 ag: inactive; Integrin act MD: inactive; ATXN2 expr inh: inactive; IL1B secr inh: -60; ATXN viability: inactive

Results for Cc1nnc(NC(=O)CCS(=O)(=O)c2ccccc2)s1 ?
D3 antag: inactive; D3 ag: inactive; Integrin act MD: inactive; ATXN2 expr inh: inactive; IL1B secr inh: -93; ATXN viability: inactive

What do the screens show for `COc1ccc(NC(=O)c2oc3ccccc3c2NC(=O)c2cc(OC)c(OC)c(OC)c2)cc1`?
D3 ag: inactive; ATXN2 expr inh: inactive; ATXN viability: inactive

Results for CCN(CCCC(=O)c1ccc(F)cc1)CCc1ccccc1 ?
D3 antag: inactive; D3 ag: 32; Integrin act MD: inactive; ATXN2 expr inh: inactive; IL1B secr inh: inactive; ATXN viability: inactive
